Assay results taken from ChEMBL document CHEMBL3433997, “St. Jude Leishmania screening dataset” (2016).

Tests used:
Type in all cases: functional
[1] = target: Solute carrier family 2, facilitated glucose transporter member 1 (Homo sapiens) (UniProt P11166); test: ST_JUDE_LEISH: Cytotoxicity at 2uM final concentration against transgenic Leishmania Mexicana promastigotes LmGLUT1 that are glucose transport deficient and complemented with the human glucose transporter GLUT1. Activity is measured by DNA content using SYBR green in vitro
[2] = target: Hexose transporter 1 (Plasmodium falciparum) (UniProt O97467); test: ST_JUDE_LEISH: Cytotoxicity at 2uM final concentration against transgenic Leishmania Mexicana promastigotes LmPfHT that are glucose transport deficient and complemented with the Plasmodium falciparum hexose transporter. Activity is measured by DNA content using SYBR green in vitro
[3] = target: Glucose transporter (Leishmania mexicana) (UniProt O61059); test: ST_JUDE_LEISH: Cytotoxicity at 2uM final concentration against transgenic Leishmania Mexicana promastigotes LmGT2 that are glucose transport deficient and complemented with the L. Mexicana glucose transporter 2. Activity is measured by DNA content using SYBR green in vitro

Chain of Solute carrier family 2, facilitated glucose transporter member 1 (Homo sapiens) (P11166 whole entry): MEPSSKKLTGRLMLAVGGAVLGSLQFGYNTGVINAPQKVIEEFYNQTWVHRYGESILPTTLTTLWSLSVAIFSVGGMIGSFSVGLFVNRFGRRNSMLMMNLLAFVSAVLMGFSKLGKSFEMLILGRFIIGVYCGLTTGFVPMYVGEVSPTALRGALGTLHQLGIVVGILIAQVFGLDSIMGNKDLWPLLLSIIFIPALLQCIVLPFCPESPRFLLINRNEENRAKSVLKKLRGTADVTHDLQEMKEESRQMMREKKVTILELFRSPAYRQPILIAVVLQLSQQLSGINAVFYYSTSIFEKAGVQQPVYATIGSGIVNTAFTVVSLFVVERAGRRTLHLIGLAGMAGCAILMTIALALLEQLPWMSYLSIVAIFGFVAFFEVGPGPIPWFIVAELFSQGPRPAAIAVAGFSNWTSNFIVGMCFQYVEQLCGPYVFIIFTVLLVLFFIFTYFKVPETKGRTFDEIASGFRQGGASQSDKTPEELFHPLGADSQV

SMILES | inhibition [1] [%] | inhibition [2] [%] | inhibition [3] [%]
CCC(C)CN1CCN(c2cc(NC(=O)c3cccs3)ccn2)C(C)C1 (centres undefined) | -1.02 | 2.3 | 1.68
O=c1cc(-c2ccc3ccccc3c2)[nH]c2ccccc12 | 2.83 | 2.68 | 2.23
Cc1nc(N)nc(N)c1CCCOc1ccccc1Br | 5.7 | 8.36 | 2.57
COCCNC(=O)C1CCN(C(c2ccc(Cl)cc2)c2ccc(Cl)cc2)CC1 | 7.23 | 6.03 | 9.02
CCOc1ccc2nc(NC(=O)c3csnn3)sc2c1 | 4.69 | 3.55 | -1.06
Cc1cccc2nc(-c3ccc(-c4cccc(CNCc5ccc(CN)cc5)c4)s3)[nH]c12 | 3.9 | 3.91 | 4.55
O=C(CSc1nccn1C1CCCC1)Nc1cc(C(F)(F)F)ccc1Cl | 1.51 | 2.58 | 2
COc1ccccc1C(=O)Nc1ccc(Nc2nc(C)cc(N3CCOCC3)n2)cc1 | 4.83 | 4.3 | 5.97
NS(=O)(=O)CCc1cccc(Nc2nccc(-c3c(-c4cccc(NC(=O)c5c(F)cccc5F)c4)nn4ccccc34)n2)c1 | 4.25 | 8.18 | 1.61
COc1cc(C(C)C)nc2ccc(NC(=O)c3ccc(C(=O)Nc4ccc5nc(C(C)C)cc(OC)c5c4)cc3)cc12 | 6.44 | 5.94 | 3.76
Nc1nccc(-c2ccc3c(/C=C/c4ccccc4)cnc(N)c3c2)n1 | 18.2 | 24.5 | 0.5
COc1ccc2ncc(C)c(CCN3CCC(NCc4ccc5c(n4)NC(=O)CS5)CC3)c2c1 | 8.73 | 6.68 | 6.71
CC1CN(c2cccc3c2nc(-c2cncc(C#N)c2)n3CCNCc2ccccc2)CC(C)O1 (centres undefined) | 3.09 | 2.38 | 2.56
COc1ccccc1-c1ccc(CNC(=O)C(CN2CCN(C)CC2)c2ccccc2)cc1 (centres undefined) | 2.94 | 1.12 | 2.44
CC(CN)OCn1cnc2c(N)ncnc21 (centres undefined) | 0.4 | 4.03 | 4.83
O=c1cc(NCCCNCc2cc(Cl)c(Cl)cc2Cl)[nH]c2ccccc12 | 0.5 | -0.04 | 0.23
O=C(NCCCCN1CCN(c2cccc(Cl)c2Cl)CC1)c1ccc2c(c1)CCN(C1CCC1)CC2 | 1.09 | -1.47 | -0.46

SMILES | inhibition [1] [%] | inhibition [2] [%] | inhibition [3] [%]
FC(F)(F)COc1c(CCNCCCCNCCc2ccc3ccccc3c2OCC(F)(F)F)ccc2ccccc12 | 105 | 103 | 108
CC1=C(C(=O)Nc2cc3cn[nH]c3cc2F)C(c2ccc(Cl)c(NS(C)(=O)=O)c2)CC(=O)N1 (centres undefined) | -2.07 | -0.1 | -2.27
COc1cc2c(cc1OC)CN(c1cc(N)c3cc(OC)c(OC)cc3n1)CC2 | 1.34 | 0.25 | -1.39
O=C(Nc1ccccc1)Nc1cccc(-c2cc(CNCCc3ccccc3)sc2-c2ccncc2)c1 | -0.01 | -0.54 | 4.67
CC(C)C1=C[C@H]2C[C@]3(C4OCCO4)[C@@H]4CC[C@@H](C)[C@H]4C[C@@]2(C(=O)OCC2COCO2)[C@]13C(=O)OC(c1ccccc1)c1ccccc1 (some centres undefined) | -1.18 | -2.48 | -1.79
O=C(C=Cc1ccc(Cl)c(Cl)c1)NCCCCCN1CCC(CCNC(=O)/C=C/c2ccccc2)CC1 | 0.55 | 0.26 | 3.1
COc1cc2cc(Cc3cnc(N)nc3N)ccc2c(OC)c1OC | 0.96 | -0.27 | 1.56
COc1cc(OC)c(NC(=O)C2c3ccccc3C(=O)N(CC(C)C)C2c2cccs2)cc1Cl (centres undefined) | -4.11 | 2.33 | 5.96
CCc1nc2nc(C)cc(Nc3cc(C)cc(C)c3)n2n1 | 3.06 | 2.04 | 3.36
N#Cc1ccccc1N1CCN(C2CCC(NC(=O)c3n[nH]c4cc(C(F)(F)F)ccc34)CC2)CC1 (centres undefined) | 2.94 | 1.88 | 0.43
O=C(Nc1ccc(N2CCNCC2)cc1)c1ccn2ncc(-c3cccc(Cl)c3)c2n1 | 84.8 | 83.9 | 54.3
Cc1ccc(C2(CN3CCC(NC(=O)c4cc[nH]n4)CC3)CCCCC2)cc1 | 0.21 | -1.4 | -0.05
CNCCNCc1cccc(-c2ccc(-c3nc4cc(C(F)(F)F)ccc4[nH]3)cc2)c1 | 0.41 | 2.51 | 2.03
COc1cc(Cc2cnc(N)nc2N)cc(OCCCC#N)c1OC | 0.61 | -1.21 | -1.3
O=S(=O)(NCCN1CCCC1)c1ccc(-c2cccc(CNC3Cc4ccccc4C3)c2)cc1 | 2.76 | 8.98 | 6.15
NC(=O)c1sc(-n2cnc3ccc(C(=O)NCCN4CCOCC4)cc32)cc1OCc1ccccc1C(F)(F)F | 0.72 | -0.6 | -0.32
